This is an account of results in PubChem BioAssay (NCI).

SMILES strings stand for the structures. This is part of a sample that, as a whole, favours compounds with a hit. Of some 83,000 tested, about 20% had one in any assay.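 A percent growth of 40 corresponds to 60% growth inhibition; 0 means no net growth; -100 means all cells died. Active threshold: below 10.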 Calls of active or inactive are those of the source.

The test system of this assay is HL-60(TB) leukemia. Briefly: NCI-60 one-dose screen, 48 h (100 = growth as untreated, 0 = no growth, -100 = all killed). The following applies: 10 µM unless noted.
In the case of `COc1cc(/C=C/C(=O)c2ccccc2)ccc1Oc1nc(Nc2ccc(F)cc2)nc(N(C)C)n1`, the growth is 20.5% (inactive). The result for `CC(C)(C)OC(=O)N1CCC2(CC1)Oc1ccccc1[C@H]1CC(c3ccc(Br)cc3)=NN12` reads 64.1% (inactive); that for `O=C(c1ccc(O)cc1)C1[C@H](c2ccc(Cl)cc2)[C@@H](c2ccccc2)NC12C(=O)Nc1ccccc12` (stereo not given in full), -33.3% (active); that for `Fc1ccc(N2CC(Cn3c(C(F)(F)F)cc4c(Cl)ncnc43)C2)c(F)c1`, -40.3% (active).

As to `Clc1ccc(-c2ccc(OCCCN3CCN(c4ccncc4)CC3)cc2)cc1`, the growth was -13.9% (active).
